Laboratory results reported in PubChem BioAssay (NCATS).
Inconclusive results are not listed. Entries that show only a call come without a potency. Active and inactive are the calls of the source. Calls follow the shape of the dose curve; as a rule, active = well fitted inhibition curve with a large enough effect; inconclusive = small, poorly fitted or top-dose-only effect; inactive = flat fitted curve, though single readings scatter. Where a SMILES comes first, the peptide text is derived from it. [ ]: non-standard residue; d: D form. ξ: configuration not given here. ξLac(3-iPr) = CC(C)CC(O)C(=O)O; NMeV = CN[CH](C(=O)O)C(C)C; βAla = NCCC(=O)O

Assay: P-glycoprotein substrates identified in KB-8-5-11 adenocarcinoma cell line, qHTS therapeutic library screen (AID 1346987); also: nearly all actives have a fitted effect of over 65% in size
Conditions: KB-8-5-11 (P-gp overexpressing) viability, CellTiter-Glo, 72 h; series mostly up to 44.5 µM
How it was run: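 KB-8-5-11: colchicine-selected sub-line of KB-3-1 over-expressing P-gp; assay medium lacked colchicine. 72 h drug exposure at 37 degree C, CellTiter-Glo.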
Potency is read from the fitted curve at half-maximal effect.

SMILES	Potency	outcome	activity change, negative = cytotoxicity
O=C1CCC=CC1(O)C(=O)OCc1ccccc1O[C@@H]1O[C@H](CO)[C@@H](O)[C@H](O)[C@H]1O (some centres undefined)	inactive		
C=CC(=O)Nc1cc(Nc2ncc(Cl)c(-c3c[nH]c4ccccc34)n2)c(OC)cc1N(C)CCN(C)C	5170 nM (active)		
CC1OC(OCC2OC(OC3CCC4(C)C(CCC5(C)C4CC=C4C6CC(C)(C)CCC6(C(=O)OC6OC(CO)C(O)C(O)C6O)CCC45C)C3(C)CO)C(O)C(O)C2O)C(O)C(O)C1O (centres undefined)		inactive [at 9.29 µM]	
Cc1cc(C(N)=O)ccc1-n1c(CCC(=O)O)ccc1-c1ccc(-n2ccnc2)cc1	inactive		
CC(C)N(CCCCOCC(=O)NS(C)(=O)=O)c1cnc(-c2ccccc2)c(-c2ccccc2)n1	inactive		
CC1=C(COC2OC(CO)C(O)C(O)C2O)C(C(CO)C(=O)O)CC1 (centres undefined)	inactive		
C=CC/C=C\C/C=C\CCCCCCCc1cccc(O)c1C(=O)O	inactive		
CC[C@H](CO)Nc1nc(NCc2ccc(-c3ccccn3)cc2)c2ncn(C(C)C)c2n1	231 nM (active)		
CC1(C(=O)O)CCCC2(C)C3CCC4CC3(CCC12)CC4=O (centres undefined)	inactive		
CC(C)CC1OC(=O)C2CCCN2C(=O)CCNC(=O)C(Cc2ccccc2)NC(=O)C(C(C)C)N(C)C(=O)C(C(C)C)N(C)C1=O (centres undefined) (cyclo([ξLac(3-iPr)][NMeV][NMeV]F[βAla]P); configuration not given here)	inactive		
Cc1ccc(C(=O)N(CCCN)C(c2nc3cc(Cl)ccc3c(=O)n2Cc2ccccc2)C(C)C)cc1 (centres undefined)	517 nM (active)		
COc1cc(C(=O)NC2CCN(C)CC2)ccc1Nc1ncc2c(n1)N(C1CCCC1)CC(F)(F)C(=O)N2C	1160 nM (active)		
CC[C@]1(O)CC2CN(CCc3c([nH]c4ccccc34)[C@@](C(=O)OC)(c3cc4c(cc3OC)N(C=O)[C@H]3[C@@](O)(C(=O)OC)[C@H](OC(C)=O)[C@]5(CC)C=CCN6CC[C@]43[C@@H]65)C2)C1 (some centres undefined)	2270 nM (active)		
CC(C)[C@@](C)(O)[C@@H]1CN(c2nc(-c3[nH]nc4ncccc34)c(F)cc2Cl)CCN1	6510 nM (active)		
COc1ccc([C@H]2CNC(=O)C2)cc1OC1CCCC1	inactive		
CO[C@H]1/C=C/C=C/C=C/C[C@H](OC(=O)[C@@H](C)NC(=O)C2CCCCC2)[C@H](C)[C@@H](O)/C(C)=C/CCc2cc(O)cc(c2)NC(=O)C1	inactive		
COc1ccc(/C=C/C(=O)O[C@@H]2[C@@H](O)[C@H](C)O[C@@H](O[C@H]3[C@@H]4C=CO[C@@H](O[C@H]5O[C@@H](CO)[C@H](O)[C@@H](O)[C@@H]5O)[C@@H]4[C@@]4(CO)O[C@@H]34)[C@@H]2OC(C)=O)cc1	inactive		
C=C[C@H]1[C@H](O[C@@H]2O[C@H](CO)[C@@H](O)[C@H](O)[C@H]2O)OC=C(C(=O)OC)[C@H]1C/C=C(/C=O)[C@@H]1C(C(=O)OC)=CO[C@@H](O[C@@H]2O[C@H](CO)[C@@H](O)[C@H](O)[C@H]2O)[C@@H]1C=C	inactive		
CC(C)[N+]1(C)C2CCC1CC(OC(=O)C(CO)c1ccccc1)C2 (centres undefined)	inactive		
C[C@@H]([C@@H](O)c1ccc(O)cc1)N1CCC(O)(c2ccccc2)CC1	inactive		

SMILES	Potency	outcome	activity change, negative = cytotoxicity
O=C1CCC(c2ccccc2)(C2CCN(Cc3ccc(I)cc3)CC2)C(=O)N1 (centres undefined)	inactive		
CC(C)C[C@H](CC(=O)NO)C(=O)N[C@@H](Cc1ccc2ccccc2c1)C(=O)N[C@@H](C)C(=O)NCCN	inactive		
CNS(=O)(=O)CC1CCC(N(C)c2ncnc3[nH]ccc23)CC1 (centres undefined)	inactive		
CCOC(=O)CCN(C(=O)c1ccc2c(c1)nc(CNc1ccc(C(=N)N)cc1)n2C)c1ccccn1	inactive		
COc1cc(/C=C/C(=O)O[C@H]2[C@H](O)[C@@H](CO)O[C@@]2(CO)O[C@H]2O[C@H](CO)[C@@H](O)[C@H](O)[C@H]2O)ccc1O	inactive		
CN(C)c1ccc2c(c1)OC(N)=C(C#N)C2c1cccc(C(F)(F)F)c1 (centres undefined)	326 nM (active)		
CC(=O)C1=C(C)N(c2cccc(C(F)(F)F)c2)C(=O)N[C@H]1c1ccc(C#N)nc1			-2.98% [at 9.29 µM] (inactive)
CCN(Cc1cccnc1)C(=O)CN(c1ccc(OC)nc1)S(=O)(=O)c1ccccc1C	inactive		
C/C1=C\C[C@]2(C)C(=O)C(O)=C([C@H](C)CO)[C@H]2C/C=C(\C)[C@@H](O)CC/C(C)=C/CC1	inactive		
C[C@@H]1C(=O)O[C@H](C)[C@H]1CC(=O)[C@](C)(O)[C@H]1CC[C@@]2(O)C3=CC(=O)[C@@H]4C[C@@H](O)[C@@H](O)C[C@]4(C)C3CC[C@]12C (some centres undefined)	inactive		
NC(=O)c1cnc(NCCc2ccc(O)c(Cl)c2)nc1NCc1ccccc1	10300 nM (active)		
NCCCNc1ccc(Nc2nccc(Nc3cc(C4CC4)[nH]n3)n2)cc1	1300 nM (active)		
CC1=CC(=O)CC2C1(O)CCC(C)C21CC(c2ccoc2)OC1=O (centres undefined)	inactive		
COc1c/c(=C2\C=c3ccccc3=N2)[nH]/c1=C\c1[nH]c(C)cc1C	1160 nM (active)		
O=C(CSc1nc2c(c(=O)n1-c1ccccc1)SCC2)Nc1ccc(-c2ccccc2)cn1	82 nM (active)		
COc1cc(Br)c(S(=O)(=O)Nc2ccc(C(F)(F)F)c(O[C@@H]3CCN(C)C3)c2)cc1OC	inactive		
CC(C)C(CO)Nc1nc(Nc2cc(N)cc(Cl)c2)c2ncn(C(C)C)c2n1 (centres undefined)	7310 nM (active)		
CC[C@H]1OC(=O)[C@H](C)[C@@H](O[C@H]2C[C@@](C)(OC)[C@@H](O)[C@H](C)O2)[C@H](C)[C@@H](O[C@@H]2O[C@H](C)C[C@H](N(C)C)[C@H]2O)[C@](C)(O)C[C@@H](C)C(=O)[C@H](C)[C@H]2OC(=O)O[C@@]21C	inactive		
CO[C@H]1C[C@@H]2CC[C@@H](C)[C@@](O)(O2)C(=O)C(=O)N2CCCC[C@H]2C(=O)O[C@H]([C@H](C)C[C@H]2CC[C@@H](OP(C)(C)=O)[C@H](OC)C2)CC(=O)[C@H](C)/C=C(\C)[C@@H](O)[C@@H](OC)C(=O)[C@H](C)C[C@H](C)/C=C/C=C/C=C/1C	inactive		
